Assay results from PubChem BioAssay AID1159580 (chemical genetic matrix, 2015).
About 2,000 (36%) of roughly 5,500 compounds were called active. About 18% were inconclusive and are not listed. This is one part of the list. Unmarked numbers belong to inactive results. Rule as the data show it: active = normalized growth mostly below about 0.91 (no sharp cut-off); inconclusive = no clear call, values can overlap the other calls; inactive = mostly above about 0.92.

Assay: chemical genetic growth profiling, strain panel (AID 1159580);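 also: tested at 20 µM; growth read once vehicle control cultures reached saturation at 30 °C; 1 = growth at the plate median or of vehicle wells; lower values mean less growth of the strain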
Conditions: growth OD

For `CC1=CC(=O)c2ccccc2C1=O`, the normalized growth (S. cerevisiae deletion strains, locus YJR075W, strain HOC1, active compounds read low) was 0.0628 (active), the normalized growth (S. cerevisiae deletion strains, locus YKL009W, strain mrt4, active compounds read low) was 0.0847 (active) and the normalized growth (S. cerevisiae deletion strains, locus YKL068W, active compounds read low) was 1.01. For the same compound, the normalized growth (S. cerevisiae deletion strains, locus YKL085W, strain MDH1 (second series), active compounds read low) was 0.494 (active), the normalized growth (S. cerevisiae deletion strains, locus YKL085W, strain MDH1, active compounds read low) was 0.494 (active) and the normalized growth (S. cerevisiae deletion strains, locus YKL160W, strain elf1, active compounds read low) was 0.822 (active). For the same compound, the normalized growth (S. cerevisiae deletion strains, locus YKL190W, strain CNB1, active compounds read low) was 0.0475 (active), the normalized growth (S. cerevisiae deletion strains, locus YKR001C, strain vps1, active compounds read low) was 0.0601 (active) and the normalized growth (S. cerevisiae deletion strains, locus YKR026C, strain gcn3, active compounds read low) was 1.03. The normalized growth (S. cerevisiae deletion strains, locus YKR091W, strain srl3, active compounds read low) was 1.03, the normalized growth (S. cerevisiae deletion strains, locus YLL001W, strain dnm1, active compounds read low) was 0.93 and the normalized growth (S. cerevisiae deletion strains, locus YLL026W, active compounds read low) was 0.997. The normalized growth (S. cerevisiae deletion strains, locus YLL041C, strain sdh2, active compounds read low) was 1.04, the normalized growth (S. cerevisiae deletion strains, locus YLR027C, strain aat2, active compounds read low) was 0.862 (active) and the normalized growth (S. cerevisiae deletion strains, locus YLR039C, strain RIC1, active compounds read low) was 0.0839 (active). For the same compound, the normalized growth (S. cerevisiae deletion strains, locus YLR058C, strain SHM2, active compounds read low) was 0.0596 (active), the normalized growth (S. cerevisiae deletion strains, locus YLR102C, strain apc9, active compounds read low) was 0.0585 (active) and the normalized growth (S. cerevisiae deletion strains, locus YLR113W, strain HOG1, active compounds read low) was 0.294 (active). For the same compound, the normalized growth (S. cerevisiae deletion strains, locus YLR221C, strain rsa3, active compounds read low) was 0.819 (active), the normalized growth (S. cerevisiae deletion strains, locus YLR258W, strain gsy2, active compounds read low) was 0.933 and the normalized growth (S. cerevisiae deletion strains, locus YLR262C, strain YPT6 (second series), active compounds read low) was 0.916. The normalized growth (S. cerevisiae deletion strains, locus YLR262C, strain YPT6, active compounds read low) was 0.155 (active), the normalized growth (S. cerevisiae deletion strains, locus YLR268W, strain sec22, active compounds read low) was 0.0659 (active) and the normalized growth (S. cerevisiae deletion strains, locus YLR320W, strain mms22, active compounds read low) was 0.881. The normalized growth (S. cerevisiae deletion strains, locus YLR330W, strain CHS5, active compounds read low) was 0.0494 (active), the normalized growth (S. cerevisiae deletion strains, locus YLR342W, strain FKS1 (second series), active compounds read low) was 0.0779 (active) and the normalized growth (S. cerevisiae deletion strains, locus YLR342W, strain FKS1, active compounds read low) was 1.01. For the same compound, the normalized growth (S. cerevisiae deletion strains, locus YLR357W, strain rsc2, active compounds read low) was 1.04, the normalized growth (S. cerevisiae deletion strains, locus YLR370C, strain arc18, active compounds read low) was 0.958 and the normalized growth (S. cerevisiae deletion strains, locus YLR371W, strain rom2, active compounds read low) was 0.0598 (active). The normalized growth (S. cerevisiae deletion strains, locus YLR384C, strain iki3, active compounds read low) was 1.04, the normalized growth (S. cerevisiae deletion strains, locus YLR418C, strain cdc73, active compounds read low) was 0.0923 (active) and the normalized growth (S. cerevisiae deletion strains, locus YML016C, strain PPZ1, active compounds read low) was 0.0501 (active). For the same compound, the normalized growth (S. cerevisiae deletion strains, locus YML032C, strain rad52, active compounds read low) was 0.112 (active), the normalized growth (S. cerevisiae deletion strains, locus YML120C, strain ndi1, active compounds read low) was 0.968 and the normalized growth (S. cerevisiae deletion strains, locus YML124C, strain tub3, active compounds read low) was 0.0587 (active). The normalized growth (S. cerevisiae deletion strains, locus YMR058W, strain fet3, active compounds read low) was 0.832 (active), the normalized growth (S. cerevisiae deletion strains, locus YMR078C, strain ctf18, active compounds read low) was 0.0795 (active) and the normalized growth (S. cerevisiae deletion strains, locus YMR125W, strain sto1, active compounds read low) was 1.04. For the same compound, the normalized growth (S. cerevisiae deletion strains, locus YMR129W, active compounds read low) was 1.01, the normalized growth (S. cerevisiae deletion strains, locus YMR205C, strain PFK2, active compounds read low) was 0.799 (active) and the normalized growth (S. cerevisiae deletion strains, locus YMR223W, strain ubp8, active compounds read low) was 0.0622 (active). For the same compound, the normalized growth (S. cerevisiae deletion strains, locus YMR231W, strain pep5, active compounds read low) was 1.02, the normalized growth (S. cerevisiae deletion strains, locus YMR263W, strain SAP30, active compounds read low) was 0.0592 (active) and the normalized growth (S. cerevisiae deletion strains, locus YMR307W, strain GAS1, active compounds read low) was 0.118 (active). For the same compound, the normalized growth (S. cerevisiae deletion strains, locus YNL067W, strain RPL9B, active compounds read low) was 0.0512 (active), the normalized growth (S. cerevisiae deletion strains, locus YNL071W, strain lat1, active compounds read low) was 0.543 (active) and the normalized growth (S. cerevisiae deletion strains, locus YNL128W, strain TEP1, active compounds read low) was 0.0609 (active). For the same compound, the normalized growth (S. cerevisiae deletion strains, locus YNL153C, strain GIM3, active compounds read low) was 0.0481 (active), the normalized growth (S. cerevisiae deletion strains, locus YNL183C, strain NPR1, active compounds read low) was 0.393 (active) and the normalized growth (S. cerevisiae deletion strains, locus YNL209W, strain ssb2, active compounds read low) was 0.983. For the same compound, the normalized growth (S. cerevisiae deletion strains, locus YNL233W, strain BNI4, active compounds read low) was 0.0537 (active), the normalized growth (S. cerevisiae deletion strains, locus YNL248C, strain rpa49, active compounds read low) was 0.883 (active) and the normalized growth (S. cerevisiae deletion strains, locus YNL250W, strain rad50, active compounds read low) was 0.513 (active). The normalized growth (S. cerevisiae deletion strains, locus YNL271C, strain bni1, active compounds read low) was 0.705 (active), the normalized growth (S. cerevisiae deletion strains, locus YNL298W, strain CLA4, active compounds read low) was 0.363 (active) and the normalized growth (S. cerevisiae deletion strains, locus YNL307C, strain MCK1, active compounds read low) was 0.0683 (active). For the same compound, the normalized growth (S. cerevisiae deletion strains, locus YNL322C, strain KRE1 (second series), active compounds read low) was 0.999, the normalized growth (S. cerevisiae deletion strains, locus YNL322C, strain KRE1, active compounds read low) was 0.047 (active) and the normalized growth (S. cerevisiae deletion strains, locus YNR049C, strain mso1, active compounds read low) was 1.02. The normalized growth (S. cerevisiae deletion strains, locus YNR052C, strain pop2, active compounds read low) was 0.12 (active), the normalized growth (S. cerevisiae deletion strains, locus YOL006C, strain TOP1, active compounds read low) was 0.0979 (active) and the normalized growth (S. cerevisiae deletion strains, locus YOL147C, strain pex11, active compounds read low) was 0.0692 (active). For the same compound, the normalized growth (S. cerevisiae deletion strains, locus YOR001W, strain rrp6, active compounds read low) was 0.923, the normalized growth (S. cerevisiae deletion strains, locus YOR061W, strain CKA2, active compounds read low) was 0.05 (active) and the normalized growth (S. cerevisiae deletion strains, locus YOR069W, strain VPS5, active compounds read low) was 0.0532 (active). The normalized growth (S. cerevisiae deletion strains, locus YOR070C, strain gyp1, active compounds read low) was 0.959, the normalized growth (S. cerevisiae deletion strains, locus YOR080W, strain dia2, active compounds read low) was 1.03 and the normalized growth (S. cerevisiae deletion strains, locus YOR083W, strain WHI5, active compounds read low) was 0.882 (active). The normalized growth (S. cerevisiae deletion strains, locus YOR106W, strain vam3, active compounds read low) was 0.818 (active), the normalized growth (S. cerevisiae deletion strains, locus YOR136W, strain idh2, active compounds read low) was 0.0688 (active) and the normalized growth (S. cerevisiae deletion strains, locus YOR144C, strain elg1, active compounds read low) was 0.063 (active). The normalized growth (S. cerevisiae deletion strains, locus YOR184W, strain ser1, active compounds read low) was 0.0695 (active), the normalized growth (S. cerevisiae deletion strains, locus YOR231W, strain MKK1, active compounds read low) was 0.277 (active) and the normalized growth (S. cerevisiae deletion strains, locus YOR265W, strain rbl2, active compounds read low) was 0.983. For the same compound, the normalized growth (S. cerevisiae deletion strains, locus YOR270C, strain vph1, active compounds read low) was 0.776 (active), the normalized growth (S. cerevisiae deletion strains, locus YOR290C, strain snf2, active compounds read low) was 1.02 and the normalized growth (S. cerevisiae deletion strains, locus YOR316C, strain cot1, active compounds read low) was 0.0564 (active). For the same compound, the normalized growth (S. cerevisiae deletion strains, locus YPL051W, strain arl3, active compounds read low) was 0.892 (active), the normalized growth (S. cerevisiae deletion strains, locus YPL055C, strain LGE1, active compounds read low) was 0.0708 (active) and the normalized growth (S. cerevisiae deletion strains, locus YPL078C, strain atp4, active compounds read low) was 0.941. For the same compound, the normalized growth (S. cerevisiae deletion strains, locus YPL106C, strain sse1, active compounds read low) was 0.904, the normalized growth (S. cerevisiae deletion strains, locus YPL240C, strain hsp82, active compounds read low) was 1 and the normalized growth (S. cerevisiae deletion strains, locus YPL241C, strain CIN2, active compounds read low) was 0.0549 (active). For the same compound, the normalized growth (S. cerevisiae deletion strains, locus YPL256C, strain CLN2, active compounds read low) was 0.356 (active), the normalized growth (S. cerevisiae deletion strains, locus YPR119W, strain clb2, active compounds read low) was 0.063 (active) and the normalized growth (S. cerevisiae deletion strains, locus YPR141C, strain kar3, active compounds read low) was 0.859 (active). For the same compound, the normalized growth (S. cerevisiae deletion strains, locus YPR163C, strain tif3, active compounds read low) was 0.0724 (active), the normalized growth (S. cerevisiae deletion strains, locus YPR167C, strain met16, active compounds read low) was 0.0586 (active) and the normalized growth (S. cerevisiae deletion strains, strain wtn01, active compounds read low) was 0.0598 (active). The normalized growth (S. cerevisiae strains, strain wild type, active compounds read low) was 0.0461 (active).
